Shown are actives, neighbours in structure and some others; about 4.1% of the full set was active somewhere.
Cav32 inh – inhibitors of human Cav3.2 T-type calcium channel; O95180; Cav3.2-expressing cells, Fluo-4 calcium fluorescence FDSS; hits give low values; B-score at 10 µM; hit rate 4% among 100,000;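 active = single-dose well whose peak fluorescence ratio is a statistical outlier from its plate by either plate-standardised score or position-corrected B-score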
Mac1 fbg inh – CD11b/CD18-fibrinogen binding inhibition. P05107+P11215. K562 CD11b/CD18 adhesion to fibrinogen, ATPlite luminescence; Mn2+ added to activate the integrin. inhibition, % at 10 µM. hit rate 0.54% among 93,000. AID 1497;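 active = primary inhibition of 50% or more at 10 µM, then 40% or more on retest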
MRP1 act – MRP-1 activation. viability increase, % at 10 µM. H69AR cells + doxorubicin, viability rescue, CellTiter-Glo. AID 799. hit rate 0.61% among 140,000;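 active = viability gain under doxorubicin at or above a set limit, the compound median plus 3 SD, cut at about 4.7% in these data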;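 note: MRP-1 overexpressing cells given doxorubicin 25 µM after compound pretreatment; 18-22 h compound pretreatment then 72 h with doxorubicin before readout; 0% = doxorubicin-only wells and 100% = vehicle-treated cells without doxorubicin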
CD11b adhes enh – increases human CD11b/CD18 adhesion to fibrinogen | K562 CD11b/CD18 adhesion to fibrinogen, ATPlite luminescence | hit rate 0.07% among 93,000 | activation, % at 10 µM | P05107+P11215;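 active = 10 µM primary screen giving 50% or more activity, confirmed by 40% or more on retest at that dose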
Pyk2 oligo antag – blocks oligomerization of human Pyk2 in cells; z-score (the deposit names both 25 µM and 10 µM); Q293 cells, Pyk2 FERM NanoBiT luminescence; hits give low values; hit rate 0.83% among 99,000; Q14289;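 active = Z-score of -3 or lower, scaled per plate to the spread of control and sample wells; inactive = z-score above -3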;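 note: negative z-score means lost luminescence so less FERM oligomerization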
Target sequence (Q14289 whole entry, looked up): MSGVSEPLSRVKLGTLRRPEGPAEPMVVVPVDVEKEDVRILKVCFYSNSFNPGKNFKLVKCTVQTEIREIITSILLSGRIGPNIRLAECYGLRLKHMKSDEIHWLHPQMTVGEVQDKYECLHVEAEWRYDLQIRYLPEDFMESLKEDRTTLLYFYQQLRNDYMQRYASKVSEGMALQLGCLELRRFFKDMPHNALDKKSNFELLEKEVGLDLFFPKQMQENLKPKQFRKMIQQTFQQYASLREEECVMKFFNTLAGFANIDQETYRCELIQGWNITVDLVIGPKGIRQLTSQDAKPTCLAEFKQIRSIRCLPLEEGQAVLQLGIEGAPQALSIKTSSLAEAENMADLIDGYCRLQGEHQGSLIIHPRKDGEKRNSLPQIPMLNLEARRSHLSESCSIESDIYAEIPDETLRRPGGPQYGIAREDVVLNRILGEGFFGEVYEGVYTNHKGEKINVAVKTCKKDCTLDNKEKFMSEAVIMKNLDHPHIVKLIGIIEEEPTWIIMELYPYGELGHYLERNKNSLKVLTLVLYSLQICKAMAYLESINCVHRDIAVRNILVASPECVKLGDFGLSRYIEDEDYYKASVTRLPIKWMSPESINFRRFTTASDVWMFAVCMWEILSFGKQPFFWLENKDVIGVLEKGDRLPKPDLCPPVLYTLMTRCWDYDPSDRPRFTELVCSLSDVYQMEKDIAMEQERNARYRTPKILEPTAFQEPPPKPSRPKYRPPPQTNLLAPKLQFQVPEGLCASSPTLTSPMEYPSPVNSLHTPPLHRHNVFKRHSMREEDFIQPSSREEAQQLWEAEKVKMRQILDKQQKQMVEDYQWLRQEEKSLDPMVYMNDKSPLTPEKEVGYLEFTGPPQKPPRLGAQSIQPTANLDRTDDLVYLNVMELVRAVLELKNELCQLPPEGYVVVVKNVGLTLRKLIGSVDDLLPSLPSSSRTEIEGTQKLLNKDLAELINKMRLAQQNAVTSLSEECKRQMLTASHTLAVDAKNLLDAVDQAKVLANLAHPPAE
MRP reversal – compounds reversing MRP-mediated drug resistance; H69AR cells + 2 uM doxorubicin, CellTiter-Glo, 72 h; differential viability (reversal), % at 10 µM; hit rate 0.04% among 85,000; AID 602;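 active = viability drop by adding the cancer drug above about 55%, with treated viability meeting a 40% cutoff, limit read from the data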;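 note: viability without doxorubicin minus viability with 2 µM doxorubicin for each compound; larger differential means the compound sensitizes cells more to doxorubicin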
Numbers without * were called inactive; x = not tested or not shown.

SMILES	Cav32 inh	Mac1 fbg inh	MRP1 act	CD11b adhes enh	Pyk2 oligo antag	MRP reversal
Cc1nn(-c2ccccc2)c(C)c1/C=N/NC(=O)c1cc(-c2ccccc2)n[nH]1	-3.7	21	-2	-5	-3*	x
CC(C)CNC(=O)c1cccc(NC(=O)Cc2ccc(Br)cc2)c1	x	x	6.2*	x	-0.05	x
CSC(=Nc1ccc(Cl)cc1)N[n+]1ccccc1	x	x	-1	x	x	x
CCCC(=O)O[C@@H]1C[C@@H](C)N(C(=O)c2ccccc2)c2ccc(C)cc21	-4.1*	-16	0	2	-2	21
S=C(Nc1cccc(Cl)c1)NC1CCCCC1	-4.1*	x	-6	x	0.09	x
COc1ccc(-c2cc3nc(C)cc(N4CC(C)CC(C)C4)n3n2)cc1 (stereo unspecified)	0.27	x	5.1*	x	-1.5	7
COc1ccc(CNCCC(c2ccc(OC(C)C)cc2)C(C)C)cc1OC (stereo unspecified)	-3.7*	x	-2	x	-0.05	x
Cc1cc(C(=O)NC2CCCc3ccccc32)no1 (stereo unspecified)	0.32	-12	-1	-8	0.84	17
O=c1c2sccc2n(Cc2ccc(F)cc2)c(=O)n1-c1ccc(F)cc1	x	x	0	x	x	x
CC[C@H](CO)Nc1nc(Nc2cccc(Cl)c2)c2ncn(C(C)C)c2n1	-0.43	x	x	x	x	x
Cc1nn(C(C)C(=O)N2CCc3ccccc3C2)c(=O)c2cc3occc3n12 (stereo unspecified)	0.61	-2	-4	-2	0.79	3
N=c1c2c3c(sc2nc2n1CCC2)CCCC3	-0.035	-3	-1	-1	-0.16	-9
O=[N+]([O-])c1ccc2nc(-c3ccc(Cl)cc3)n(OCc3ccccc3)c2c1	x	-9	-3	-1	-3.1*	x
CCCC1S/C(=N/N=C/c2ccc(OC)cc2)N(Cc2ccccc2)C1=O (stereo unspecified)	-3.6*	20	6.0*	7	0.26	10
CCCCCCCn1ccc(=N)cc1	-0.12	83*	-6	-6	-0.22	-2
c1coc(C2Nc3cccc4cccc(c34)N2)c1	x	2	6.0*	39	x	-18
CC1CC(N(C(=O)C2CC2)c2ccccc2)c2ccccc2N1C(=O)C1CC1 (stereo unspecified)	-1.6	-18	-1	0	-0.05	6
COc1ccnc(NCc2ccc(Cl)cc2)c1C#N	-0.055	-4	-4	-6	-3.6*	x
CCn1c(C(=O)N2CCc3ccccc3C2)cc2sccc21	-5.6*	5	-1	-8	x	17
COC(F)(C(=O)Nc1ccc2c(c1)C(=O)NC2=O)C(F)(F)F (stereo unspecified)	0.14	1	0	-5	0.09	-15
Cc1cc(=O)n2[nH]c(-c3cccnc3)nc2n1	x	-11	-3	-2	x	-6
O=C(O)c1cccc(NC(=O)c2cn(-c3ccccc3)nc2-c2cc3ccccc3o2)c1	x	38	2	4	x	x
CCNC(=O)CCn1nc(-c2ccc(Cl)cc2)c2ccccc2c1=O	0.27	x	-4	x	1.5	-11
Cc1oc(-c2ccccc2Cl)nc1Cn1cccc1C1=NC(c2ccccc2)CO1 (stereo unspecified)	-6.7*	14	0	1	-0.04	8
CC(=O)c1cc(F)c(N2CCN(C(=O)COc3ccc(F)cc3)CC2)cc1C	0.25	x	-2	x	1.6	9
SMILES	Cav32 inh	Mac1 fbg inh	MRP1 act	CD11b adhes enh	Pyk2 oligo antag	MRP reversal
O=C(Nc1ccc(Cl)cc1)[C@@H]1[C@@H]2C(=O)N(c3ccc(Cl)cc3)C(=O)[C@@H]2[C@H]2C=CC=NN21	-5.8*	4	-2	-3	0.6	5
O=C1/C(=C\c2ccco2)SC(=S)N1c1ccccc1	x	x	4.7*	x	x	x
CCOP(=O)(OCC)c1nc(/C=C/c2ccccc2)oc1NCc1ccccc1	x	x	-2	x	-1.7	12
O=C(NC(=S)NC(=O)c1ccccc1F)c1ccccc1F	x	7	7.1*	0	x	x
COCCCNC(=O)CN(c1ccc(Cl)c(Cl)c1)S(C)(=O)=O	0.92	1	-4	-6	0.55	-3
O=c1[nH]cnc2scc(C3COc4ccccc4O3)c12 (stereo unspecified)	-1.8	-8	-1	-4	0.43	8
CC1Cc2nc(SCC(=O)NCc3ccccc3)n(Cc3ccccc3)c(=O)c2S1 (stereo unspecified)	-2.6	18	-3	-3	x	-2
O=C(CSc1ccc2ccccc2n1)N1CCC(c2noc3ccc(F)cc23)CC1	-6.5*	x	-3	x	-0.51	1
CCOP(=O)(c1ccccc1)c1nc(-c2ccccc2Cl)oc1N1CCCCC1 (stereo unspecified)	-11*	x	-5	x	-1.5	8
COC(=O)CNC(=O)CN1C(=O)N(c2cccc(Cl)c2)C(N(O)C(=O)Nc2cccc(Cl)c2)C1(C)C (stereo unspecified)	-4.7*	12	-3	1	0.18	12
CC(=O)NN1C(=O)/C(=C\c2ccc(C)cc2)SC1=S	2.6	x	11*	x	1.3	x
Cc1cccc(NC(=O)c2ccc(C3SCC(=O)N3CCc3ccccc3)cc2)c1 (stereo unspecified)	x	57	-1	-3	x	x
Cc1oc2cc(O)cc(O)c2c(=O)c1-c1ccc2c(c1)OCCCO2	-3.5	12	1	3	-3.4*	-7
CCCOc1ccc(Br)cc1/C=N/O	-4.9*	1	-1	-2	1.3	-4
CCOc1cc(C(=S)N2CCC(O)CC2)ccc1OS(=O)(=O)c1ccc(Br)cc1	-4.9*	31	-3	-4	-0.26	x
COc1ccc(NC(=O)C2CCC(C(C)(C)C)CC2)cc1S(=O)(=O)N1CCCCC1 (stereo unspecified)	x	x	1	x	x	x
Fc1ccc(C(c2nnnn2Cc2ccccc2)N2CCSCC2)cc1 (stereo unspecified)	-1.6	1	0	2	-0.71	-1
NC(=O)/C(=C/c1ccco1)NC(=O)/C=C/c1ccccc1	-0.09	-36	-3	0	0.73	x
CCC(C(=O)NCc1ccco1)N(C(=O)CNS(=O)(=O)c1ccc(C)cc1)c1ccccc1OC (stereo unspecified)	-3.5*	0	-3	-2	0.49	3
CCCc1cc(-c2nc(N)ncc2-c2ccc3c(c2)OCCCO3)c(O)cc1OC	-1.5	x	1	x	-3.1*	-24
CC1CCCN(c2nc3ccccc3nc2C(C#N)S(=O)(=O)c2cccs2)C1 (stereo unspecified)	-5.9*	4	0	-4	0.54	17
O=C(NCc1ccco1)C(c1cccnc1)N(C(=O)Cn1nnc2ccccc21)c1ccccc1 (stereo unspecified)	0.77	5	-1	-3	0.1	6
O=C(NCCc1ccccc1)c1ccc2nc(-c3ccco3)c(-c3ccco3)nc2c1	-11*	36	-1	5	-0.4	-3
CN(C)S(=O)(=O)c1cccc(NC(=S)Nc2ccc(Cl)cc2Cl)c1	x	99*	1	-8	0.96	x
CCCCn1nc(NC(=O)c2cccs2)c2cc3cc(OC)ccc3nc21	-4.8*	4	-5	2	-3*	-8
CCc1ccc(-c2csc(NC(=O)Oc3ccccc3)n2)cc1	x	-21	13*	30	x	x
Nc1nonc1-c1nc2ccccc2n1CC(=O)N1CCN(c2ccc(F)cc2)CC1	-0.16	8	0	5	0.46	26
Cc1c(N=Cc2cc(Br)cc(Br)c2O)cccc1C(=O)O	x	x	-2	x	x	x

Screens as filed in PubChem.
